Molecules are shown by their SMILES. Where “and” joins values, the source holds several entries; their conditions need not be identical. Equal values may be shown once. Calls of active or inactive are those of the source. Rule for the calls: active = hit-call score of the fitted dose curve at least 0.9, where 1 is the maximum; inactive = score below 0.9.

The values that follow come from PubChem BioAssay (EPA / NIEHS).

This experiment in a line: CCTE_Padilla_ZF_144hpf_TERATOSCORE: (Legacy) CCTE's 144 Hour Post-fertilization zebrafish Assay Teratoscore, Padilla Lab (AID 2283679).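 For AC50: teratogenicity score from eye scoring of death hatching and malformations at 144 hpf; higher score means more developmental defects relative to DMSO baseline.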 From the text:
CCTE_Padilla_ZF_144hpf is a whole embryo, multiplexed assay. Zebrafish embryos were exposed to chemicals starting 6 hr post-fertilization for 5 days in 96-well plates. Developing larvae were examined microscopically daily for malformation and mortality.CCTE_Padilla_ZF_144hpf_TERATOSCORE is one of one assay component(s) measured or calculated from the CCTE_Padilla_ZF_144hpf assay. It is designed to make measurements of developmental malformations and mortality as detected with brightfield microscopy.Data from the assay component CCTE_Padilla_ZF_144hpf_TERATOSCORE was analyzed into 1 assay endpoint. This assay endpoint, CCTE_Padilla_ZF_144hpf_TERATOSCORE, was analyzed in the positive analysis fitting direction relative to DMSO as the negative control and baseline of activity. Using a type of morphological reporter, gain-of-signal activity can be used to understand changes in developmental defect as they relate to the whole embryo. To generalize the intended target to other relatable targets, this assay endpoint is annotated to the malformation intended target family, where the subfamily is total.
Zebrafish husbandry: Wild type adult zebrafish (Danio rerio; undefined outbred stock obtained from Aquatic Research Organisms, Hampton, NH, 03842) were housed in an AAALAC-approved animal facility at 28C with a 14:10 h light: dark cycle (lights on at 08:30 h). Adult fish (2-3 females per male; density = 15-20 adults per tank) were kept in one of several 9-liter (L) flow-through colony tanks (Aquaneering Inc., San Diego, CA). All adults in a colony tank were placed in a 2 L (static) breeding tank (Aquatic Habitats, Apopka, FL) one hour prior to light onset. Typically, adults from two to three colony tanks were mated on the same day. Two hours after light onset the adults were returned to the colony tank. All embryos were gathered from each breeder tank, pooled, and placed in a 28C water bath for 2 h, followed by two washes with 0.06% bleach (v/v) in 10% Hanks' Balanced Salt Solution (13.7 mM NaCl 0.54 mM KCl, 25 uM Na2HPO4, 130 uM CaCl2 100 um MgSO4 and 420 um NaHCO3,), hereafter referred to as Hanks' solution, for 5 min in order to remove any residual bacteria or fungi. Immediately following washing, the embryos were examined, and healthy embryos were separated from dead or unfertilized eggs and moved into fresh Hanks'. Single Concentration Study: The chemicals were arrayed on a 96-well stock plate, 80 chemicals per plate, 20 mM concentration of each, with 16 DMSO (vehicle) controls. The embryos were exposed to the chemicals (80 Mfinal concentration, renewed daily) by immersion from 0 dpf until 5 dpf. Eighty micromolar was chosen as the highest concentration for two reasons (1) because the stock solutions were prepared at 20 mM in 100% DMSO. On 6 dpf, each embryo/larva was assessed for viability, hatching status and malformations. There were 4 embryos per concentration per chemical (each embryo on a separate microtiter plate). […] Chemical exposures: Zebrafish embryos were exposed in 96-well plates. Briefly, on day 0, approximately 6-8 h after fertilization, zebrafish embryos (with chorions) were placed 1 embryo per well in Millipore Multiscreen Nylon mesh plates (catalog number MANMN4050, Millipore Corp, Bedford, MA) and exposed to nominal concentrations of the chemicals. In each well, 1 ul of the chemical in DMSO from the stock plate was diluted with 250 ul of 10% Hanks' solution; the final DMSO concentration was 0.4% (v/v) in all wells; vehicle controls receives DMSO only. Each plate was sealed with a non-adhesive material (Type A, BioRad, Hercules, CA), covered with a lid, and wrapped in Parafilm to minimize evaporation. All embryos and larvae were kept in a 26C incubator with a 14:10 h light-dark cycle (with lights on at 08:30 h and off at 22:30 h). […]
For `O=C(N[C@@H](c1ccccc1)[C@@H]1CCCCN1)c1cccc(C(F)(F)F)c1Cl`, the AC50 (in general, the concentration at which the activity in the assay is half-maximal) was 20.3 µM (active).
Turning to `CCCCCCCCCCCCCCOS(=O)(=O)O`, the AC50 is 15.3 µM (active).
As for `Cc1ccc(C(C)(C)C)c(O)c1`, the AC50 was 92.9 µM (active).
On to `O=C(NS(=O)(=O)/C=C/c1cccs1)c1ccc(F)cc1Br`, for which the result was inactive.
On to `CCCCCCC(C=O)=Cc1ccccc1`, for which the AC50 was 13.9 µM (active).
As to `O=Cc1ccccc1C=O`, the AC50 is 1.15 µM (active).
For the compound `O=C(O)CN(CC(=O)O)CC(=O)O`, the compound was classed as inactive.
Regarding `CC(C)COC(=O)CCCCC(=O)OCC(C)C`, the AC50 is 32.4 µM (active).
As for `CC(C)(O)c1ccc(CNC(=O)c2cccnc2Oc2ccc(F)cc2)cc1`, the compound was called inactive.
For the compound `CCCC[C@H]1CN(CC2CCOCC2)C(=O)OC12CCN(C1(C)CCN(C(=O)c3c(C)ncnc3C)CC1)CC2`, the compound was called inactive.
Same read-out and setting: the result for `O=C(O)c1cccnc1` reads “inactive”; that for `O=C1O[C@H]([C@H](O)CO)C(O)=C1O`, “inactive”.
Take `Cc1cc(Cc2ccc(N)c(C)c2)ccc1N`: the AC50 is 88.5 µM (active).
In the case of `C#CC(O)C(CC)CCCC` (stereo not given), the concentration at half-maximal activity (AC50) is 21.2 µM (active).
Regarding `NCCOCCOCCN`, the outcome was inactive.
For `O=[Si]=O`, the call was inactive.
For `CCCCOC(=O)CCCCC(=O)OCCCC`, the AC50 is 15.9 µM (active).
As for `CC(C)OC(=O)C(C)(C)Oc1ccc(C(=O)c2ccc(Cl)cc2)cc1`, the AC50 was 1.78 µM (active).
The same measure, in the same setting: the result for `CCC(C)N(C)C(=O)c1cc2ccccc2c(-c2ccccc2Cl)n1` (stereo not given) reads 16.3 µM (active); that for `CC(COCC(C)OC(=O)c1ccccc1)OC(=O)c1ccccc1` (stereo not given), 7.06 µM (active) and 4.45 µM (active); that for `COc1ccc(OC(F)(F)F)cc1CN[C@H]1CCCN[C@H]1c1ccccc1`, 56.5 µM (active).
For the compound `NC=O`, the compound was classed as inactive.
With `CCc1nc(N)nc(N)c1-c1ccc(Cl)cc1`, the AC50 was 64.5 µM (active).
The same measure, in the same setting: the figure for `CN(C)CCCN1c2ccccc2Sc2ccc(Cl)cc21` is 6.24 µM (active); for `Oc1ccc(O)cc1` it is 15.6 µM (active).
Regarding `CS(=O)(=O)c1ccc([C@@H](C[C@H]2CCC(=O)C2)C(=O)Nc2cnccn2)cc1Cl`, the compound was called inactive.
For the compound `CCCCCCCCCC[N+](C)(C)[O-]`, the compound was called inactive.
Take `CC(=O)[C@@]1(O)CC[C@H]2[C@@H]3CCC4=CC(=O)CC[C@]4(C)[C@H]3CC[C@@]21C`: the AC50 is 36.1 µM (active).
The same measure, in the same setting: the result for `Cc1c(C)c2c(c(C)c1O)CCC(C)(COc1ccc(CC3SC(=O)NC3=O)cc1)O2` (stereo not given) reads 1.67 µM (active).
On to `CC(C)c1cccc(C(C)C)c1NC(=O)NS(=O)(=O)c1cc(C(C)(C)O)co1`, for which the result was inactive.
On to `Cc1cc(SC2=C(O)C[C@@](CCc3ccc(N)cc3)(C(C)C)OC2=O)c(C(C)(C)C)cc1CO`, for which the AC50 is 16.4 µM (active).
In the case of `S=c1[nH]c2ccccc2s1`, the AC50 was 31.1 µM (active).
As for `CCCCc1nc2cccnc2n1Cc1ccc(-c2ccccc2-c2nnn[nH]2)cc1`, the outcome was inactive.
Take `CC(=O)CC(c1ccccc1)c1c(O)c2ccccc2oc1=O` (stereo not given): the AC50 is 39.6 µM (active).
Take `CC(=O)O[C@]1(C(C)=O)CC[C@H]2[C@@H]3C=C(Cl)C4=CC(=O)[C@@H]5C[C@@H]5[C@]4(C)[C@H]3CC[C@@]21C`: the AC50 was 15.2 µM (active).
As to `CCN(CC)CCOc1ccc(C(=C(Cl)c2ccccc2)c2ccccc2)cc1`, the AC50 is 1.56 µM (active).
As for `Oc1ccccc1O`, the AC50 is 60.1 µM (active).
As to `CC(N)=O`, the compound was classed as inactive.
Consider `CCc1cc(C2=C(C(=O)O)N(c3ccccc3C(F)(F)F)S(=O)(=O)c3ccccc32)cc2c1OCO2`, for which the compound was called inactive.
Regarding `COC(=O)CCCC(=O)OC`, the AC50 is 62.7 µM (active).
